One assay addresses TEAD3. Description: pooled miR-30 sensor sort-seq; sequence = guide strand. As to conditions: shRNA.
Turning to TACTCCCGCACCTTCTTCCGAG, the sensor-assay potency score (higher = more potent) is -0.896.

TATGCAAACAGTGAGGACCTTC displayed a sensor-assay potency score (higher = more potent) of -0.217.

With TTTGCCAAAGGAGCACACCTTG, the sensor-assay potency score (higher = more potent) is -1.16.

TTGATCATGTACTCGCACATGG had a sensor-assay potency score (higher = more potent) of 0.181.

On to TCTGACAGGATGATCTTCCGCC, for which the sensor-assay potency score (higher = more potent) was found to be 0.971.

Sequence TTCTCTACCACCTGTTTGCCAA had a sensor-assay potency score (higher = more potent) of -0.68.

TTCTCGTCCGAGTCTTCCCCGT: the sensor-assay potency score (higher = more potent) was -0.997.

For the sequence TTGAGGTCGGCCCAGAACTTGA, the sensor-assay potency score (higher = more potent) is -1.66.

Take TATAGCGTGCAATCAACTCATT: the sensor-assay potency score (higher = more potent) is -1.09.

TTTCTCGTCCGAGTCTTCCCCG displayed a sensor-assay potency score (higher = more potent) of -0.491.

The target in another assay is TECPR1. The assay is described as above. As to conditions: shRNA.
For TCACCAACCATCTCAATCCAAC, the sensor-assay potency score (higher = more potent) was -1.66.

As to TTCCACTTCTTGTCTTTCGTGT, the sensor-assay potency score (higher = more potent) is 0.613.

In the case of TTGTCTTTCGTGTAGGTGGCGG, the sensor-assay potency score (higher = more potent) was -0.464.

Turning to TTCCACGGTATCTTCTGCGGTC, the sensor-assay potency score (higher = more potent) was -0.344.

TTGTTGGACACGTGCTCCCAGC: the sensor-assay potency score (higher = more potent) was -1.68.

TTGGTCTCGTTCAGCACTGGGA yielded a sensor-assay potency score (higher = more potent) of -0.998.

Sequence TTGAGGTCAATATTGGTCCAGG registered a sensor-assay potency score (higher = more potent) of -0.869.

In turn, TTCTTGTCTTTCGTGTAGGTGG had a sensor-assay potency score (higher = more potent) of -0.581.

The sequence TATGAGGCAGGGAAGTCGCTGG gave a sensor-assay potency score (higher = more potent) of -0.217.

In turn, TGTGGTACCAGCAGTCACCGGC gave a sensor-assay potency score (higher = more potent) of 0.193.

Consider TAGATGTTACTGGTGCTGCTGG, for which the sensor-assay potency score (higher = more potent) was -0.642.

Another assay concerns the target TEF. Described as above. To be noted: shRNA.
The sequence TCATCCTTCTGCTCGTCGGGGA gave a sensor-assay potency score (higher = more potent) of 0.16.

Regarding TTTAGCTGCCACGTTGTTCTTC, the sensor-assay potency score (higher = more potent) was -0.221.

For the sequence TAGCTCTGCTACAGGCAGCAGC, the sensor-assay potency score (higher = more potent) was -0.912.

For TTGTCCAGTACTTTTCATCCTT, the sensor-assay potency score (higher = more potent) worked out at 0.089.

TAGACTAGGTGTCTTGCCCTGC registered a sensor-assay potency score (higher = more potent) of -0.327.

TACTTGGACACGATGGTCTTGC yielded a sensor-assay potency score (higher = more potent) of -0.169.

For TTGGTGACTCTAGACTAGGTGT, the sensor-assay potency score (higher = more potent) worked out at 0.324.

With TTGCGTCTTGTCCAGTACTTTT, the sensor-assay potency score (higher = more potent) is -1.72.

In the case of TTCTTCTTGCGTCTTGTCCAGT, the sensor-assay potency score (higher = more potent) is -0.866.

The sequence TATGGGATGGTCTTGTCCCAGA came in with a sensor-assay potency score (higher = more potent) of -1.26.

The target of another assay is TELO2. Described as above. As to conditions: shRNA.
TTCTTGTTCTTCACCACCAGGT registered a sensor-assay potency score (higher = more potent) of -0.407.

For the sequence TCCATCAGCACTGCCAGCCGGC, the sensor-assay potency score (higher = more potent) is -1.21.

TTTCTCAGCCACGTCCGCCAGC showed a sensor-assay potency score (higher = more potent) of -1.03.

TTCTGGGTCATCACAAACTGGG came in with a sensor-assay potency score (higher = more potent) of -0.844.

As to TAGTTGAGGGCATAGAACTGTG, the sensor-assay potency score (higher = more potent) is -0.752.

With ATCATCGCTGTCCAGGTCCGAG, the sensor-assay potency score (higher = more potent) is -1.37.

Consider AAACTCATCATCGCTGTCCAGG, for which the sensor-assay potency score (higher = more potent) was -1.32.

As for TTGCCCAGCAGCGTCTCCCGGA, the sensor-assay potency score (higher = more potent) is -1.12.

With TTCATCAGCCGGAAGCTGGGGC, the sensor-assay potency score (higher = more potent) turned out to be 0.0431.

The values are drawn from the OligoGym collection.
Also: reference of the scale not given here.
